# Data reported in the supplement of paper PMC10338343.
# ± gives the standard deviation.
# System: MILI (PIWIL2) piRISC loaded with piRNA #1 (26 nt)
# Experiment: pre-steady-state target cleavage rate (min^-1); guide: piRNA #1 5'p-UGAGGUAGUAGGUUGUAUAGUAUCCA; MIWI and MILI are mouse PIWI proteins and EfPiwi is from a freshwater sponge; tags in brackets are library labels; higher = faster piRNA-guided slicing of the target
# Details: auxiliary factor: 500 nM mouse GTSF1
# Method: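 Cleave-'n-Seq: a library of target RNAs (target site embedded in constant flanks, ACAGCATTCCGCGTTAGTGATATCCG... 5' flank; DNA-blocked outside the site) at 0.1 nM was incubated with 1 nM active mouse MILI or MIWI piRISC (synthetic 5'-monophosphorylated piRNA guide) with or without 500 nM mouse GTSF1 at 33 °C for 1 min to 16 h. Uncleaved targets were sequenced and normalised to non-target controls, and the pooled three trials were fitted to a burst-and-steady-state model to give the pre-steady-state cleavage rate (min^-1; k3 is constrained to at most 1e-4). Sequence is the target site only; target names encode pairing extent (gX:gY) and contiguous / 1-mismatch / 2-mismatch / bulge geometry. Fits with R² ≤ 0 are excluded.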
row,Sequence,pre-steady-state target cleavage rate
1,GGAGACCUAACUAUACAACCUAACUACCUCA,0.00748 ± 0.0037
2,GGAGAGGAGACUAUACAACCUACUACCUCA,0.25 ± 0.052
3,GGAGACCUAUGUAUACAAGCUACUAGCUCA,0.0122 ± 0.0045
4,GGAGACCUAUGAUAAACAACCUACUACCUCA,0.00811 ± 0.0029
5,GGAGUGGAUACUAUACAACAUACUACCUCA,0.0845 ± 0.0098
6,GGAGACCUAUGAUAUGUUCCUACUCCUCA,< 0.0001
7,GGAGAGGAUUCUAUACAACCUAGUACCUCA,0.0548 ± 0.0098
8,GGAGACGUUACUAUAGAACCUACUACCUCA,0.154 ± 0.014
9,GGAGACCUUACUAUACAAGCUACAACCUCA,0.239 ± 0.018
10,GGAGACCUAUGAUUACAUCCUACUACCUGA,0.0052 ± 0.0025
11,GGAGACCAUACUAUACAAGCUACUACCACA,0.32 ± 0.02
12,GGAGACCUAUGAUAUGAACCUACCUACCUCA,< 0.0001
13,GGAGACGAUACUAUACAUCCUUCUACCUCA,0.0277 ± 0.0037
14,GGAGACCUAUGAUUACAUGCUACUACCUCA,0.00366 ± 0.0034
15,GGAGACCUAUGUAAUACAACCUACUACCUCA,0.0179 ± 0.0049
16,GGAGACGAUAGUAUACAACCUACUUCCUCA,0.0731 ± 0.015
17,GGAGUGGAAACUAUACAACGUACUACCUCA,0.0251 ± 0.0048
18,GGAGACCUUUACUAUACAACCUACUACCUCA,0.154 ± 0.012
19,GGAGAGGUUACUAUACAACCUACUACGUCA,0.011 ± 0.0037
20,GGAGAGGAUACUAUACAAACCUACUACCUCA,0.00683 ± 0.0028

row,Sequence,pre-steady-state target cleavage rate
1,GGAGACGAUACUAUACAACCUACUAUCCUCA,0.193 ± 0.024
2,GGAGACCUAUGAAUACAACCUACUACCUACA,0.00696 ± 0.0027
3,GGAGAGGAUACUUUACAACCUACAACCUCA,0.11 ± 0.016
4,GGAGACCUAUCGAUACAACCUACUACCUCA,0.0869 ± 0.014
5,GGAGACCUAACUAUACAACCUACUACGCUCA,0.212 ± 0.042
6,GGAGACCUAUGAUAUGUUGCUACUCCUCA,< 0.0001
7,GGAGUGGAUACUGAUACAACCUACUACCUCA,0.144 ± 0.01
8,GGAGACCUAUCAAUACAACCUACUACCACA,0.0775 ± 0.019
9,GGAGACCUUACUAUACAAGCUAGUACCUCA,0.138 ± 0.02
10,GGAGACGAUACUAUACAACUACUACCUCA,0.0571 ± 0.0061
11,GGAGACCUAUGAUAUGAACCUAGAUGGAGA [g9:g14:cont:t1A],< 0.0001
12,GGAGACGUUUCUAUACAACCUACUACCUCA,0.105 ± 0.013
13,GGAGACCUAUGAUAUGUUGCUAGAUCCUCA,< 0.0001
14,GGAGACCUAACUAUAAAACCUACUACCUCA,0.0772 ± 0.013
15,GGAGAGGAUACUAUUCAACCUACUACGUCA,0.0602 ± 0.0084
16,GGAGUGGAUUCUAUACAACCUACUACCUCA,0.175 ± 0.0091
17,GGAGACCUAACUUUACAACCUACAACCUCA,0.0823 ± 0.027
18,GGAGAGGAUACUAUACAUCCUACUACCUGA,0.00529 ± 0.0032
19,GGAGACCUUACUCUACAACCUACUACCUCA,0.202 ± 0.02
20,GGAGACCUUACUAUUCAACCUACUACCACA,0.161 ± 0.016
